# Source: PubChem BioAssay (NCI)
# Where “and” joins values, the source holds several entries; their conditions need not be identical. Identical values can stand only once. The panel holds about 79,000 compounds, 15% with a hit somewhere; the sample as a whole holds those more often. Where a structure was tested more than once in an assay, its records may differ in their call. Calls of active or inactive are those of the source. Rule as the data show it: active = growth inhibition above about 70%; inactive = the rest.
# Key:
# [1] = NCI Yeast Anticancer Drug Screen. Data for the rad50 strain (AID 155);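 also: 0% = growth of vehicle-only cultures of the same strain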; settings: S. cerevisiae rad50 strain growth inhibition, stronger effect = higher value
# Method in brief: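 Cells are treated with compound, grown, and their growth is then scored against vehicle-only cultures of the same repair-deficient yeast strain.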
# [2] = NCI Yeast Anticancer Drug Screen. Data for the mec2-1 strain (AID 157); settings: S. cerevisiae mec2-1 strain, stronger effect = higher value
# Method in brief: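 Mutant yeast (mec2-1) grown with compound; growth inhibition relative to vehicle control reported.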
# [3] = NCI Yeast Anticancer Drug Screen. Data for the sgs1 mgt1 strain (AID 161);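 also: 0% = growth of cultures given vehicle only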; settings: S. cerevisiae sgs1 mgt1 strain, stronger effect = higher value
# Method in brief: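 Growth of a repair-deficient yeast mutant was monitored after compound treatment and expressed as inhibition relative to vehicle-treated cultures.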
# [4] = NCI Yeast Anticancer Drug Screen. Data for the cln2 rad14 strain (AID 165);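 also: 0% = growth equal to vehicle treated cultures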; settings: S. cerevisiae cln2 rad14 strain, stronger effect = higher value
# Method in brief: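 Readout is yeast growth inhibition versus vehicle-treated controls, using a strain with cln2 and rad14 alterations exposed to compound.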
# [5] = NCI Yeast Anticancer Drug Screen. Data for the bub3 strain (AID 167); settings: S. cerevisiae bub3 mutant strain, stronger effect = higher value
# Method in brief: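 Part of a panel of yeast mutants defective in DNA damage repair or cell cycle regulation. Each strain is grown with compound, and inhibition is calculated relative to solvent-treated cultures.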
# [6] = NCI Yeast Anticancer Drug Screen. Data for the mlh1 rad18 strain (AID 175); settings: S. cerevisiae mlh1 rad18 strain growth inhibition, stronger effect = higher value
# Method in brief: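 Genetically defined yeast (DNA repair-deficient) exposed to compounds; growth inhibition determined relative to vehicle.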
# [7] = at 5.0 µM (retest, dose inferred, filed as 0.5)
# [8] = at 50.0 µM (retest, dose inferred, filed as 5.0)
SMILES,"growth inhibition [1, 7]","growth inhibition [1, 8]",growth inhibition ([1]; at 50.0 µM),"growth inhibition [2, 7]","growth inhibition [2, 8]",growth inhibition ([2]; at 50.0 µM),"growth inhibition [3, 7]","growth inhibition [3, 8]",growth inhibition ([3]; at 50.0 µM),"growth inhibition [4, 7]","growth inhibition [4, 8]",growth inhibition ([4]; at 50.0 µM),"growth inhibition [5, 7]","growth inhibition [5, 8]",growth inhibition ([5]; at 50.0 µM),"growth inhibition [6, 7]","growth inhibition [6, 8]",growth inhibition ([6]; at 50.0 µM)
CCCCCCCCCCCC(=O)CN1CCOCC1,34% (inactive),99% (active),98.9% (active),25% (inactive),100% (active),99.8% (active),47% (inactive),99% (active),61.9% (inactive),39% (inactive),99% (active),97.8% (active),87% (active),99% (active),99.7% (active),31% (inactive),99% (active),99.2% (active)
COc1cc(C2C(C#N)=C(C)Nc3nc(N)nc(N)c32)cc(OC)c1OC (stereo not given),-6% (inactive),19% (inactive),24.6% (inactive),-7% (inactive),13% (inactive),3.75% (inactive),-8% (inactive),10% (inactive),19.1% (inactive),-6% (inactive),9% (inactive),81.4% (active),0% (inactive),65% (inactive),1.2% (inactive),-1% (inactive),21% (inactive),8.95% (inactive)
O=C(O)C#CC(=O)O,22% (inactive),76% (active),76.2% (active) and 1.25% (inactive),20% (inactive),20% (inactive),85.7% (active) and -6.9% (inactive),28% (inactive),63% (inactive),76.2% (active) and 12.3% (inactive),31% (inactive),30% (inactive),17.6% (inactive) and 1.65% (inactive),26% (inactive),38% (inactive),60% (inactive) and -7.7% (inactive),35% (inactive),60% (inactive),75.5% (active) and 15.1% (inactive)
BrC(c1cccc2ccccc12)c1cccc2ccccc12,23% (inactive),97% (active),95.5% (active),20% (inactive),97% (active),94.7% (active),1% (inactive),96% (active),94.8% (active),0% (inactive),94% (active),92.8% (active),-6% (inactive),96% (active),94.2% (active),18% (inactive),95% (active),95% (active)
O=C(OCC(OC(=O)c1ccccc1)C(OC(=O)c1ccccc1)C(OC(=O)c1ccccc1)C(OC(=O)c1ccccc1)c1nn[nH]n1)c1ccccc1 (stereo not given),61% (inactive) and 23% (inactive),72% (active) and 81% (active),93.1% (active) and 90.7% (active),52% (inactive) and 41% (inactive),72% (active) and 77% (active),87.5% (active) and 89% (active),54% (inactive) and 18% (inactive),72% (active) and 75% (active),93.3% (active) and 91.6% (active),54% (inactive) and 40% (inactive),75% (active) and 82% (active),90.2% (active) and 90.3% (active),75% (active) and 16% (inactive),88% (active) and 74% (active),78.6% (active) and 82.8% (active),60% (inactive) and 26% (inactive),74% (active) and 81% (active),89.2% (active) and 90% (active)
CCN1/C(=C/C=C/C=C/c2sc3ccccc3[n+]2CC)Sc2ccccc21,97% (active),25% (inactive),56.1% (inactive) and 66.5% (inactive),98% (active),28% (inactive),64.7% (inactive) and 70.8% (active),96% (active),11% (inactive),79.5% (active) and 58.2% (inactive),93% (active),28% (inactive),67.7% (inactive) and 65.2% (inactive),97% (active),1% (inactive),53.8% (inactive) and 52.5% (inactive),96% (active),14% (inactive),54.5% (inactive) and 43.6% (inactive)
COc1ccc(/C=C2\C=Nc3ccccc32)cc1,12% (inactive),-10% (inactive),12.7% (inactive),-3% (inactive),10% (inactive),-5.7% (inactive),0% (inactive),-3% (inactive),17.9% (inactive),28% (inactive),25% (inactive),10.4% (inactive),18% (inactive),30% (inactive),33.7% (inactive),12% (inactive),11% (inactive),4.55% (inactive)
O=C(O)c1ccc(C(c2ccccc2)c2ccccc2)cc1,-19% (inactive),100% (active),97% (active),10% (inactive),100% (active),97.2% (active),11% (inactive),99% (active),98% (active),-11% (inactive),99% (active),96.3% (active),-1% (inactive),99% (active),98.3% (active),8% (inactive),99% (active),98% (active)
C=CC(=O)OCCOc1ccc(Cl)cc1Cl,1% (inactive),98% (active),57.2% (inactive),2% (inactive),99% (active),30.4% (inactive),6% (inactive),98% (active),73.2% (active),-1% (inactive),94% (active),-28.1% (inactive),12% (inactive),97% (active),24.2% (inactive),24% (inactive),98% (active),83.9% (active)
O=C(OC(=Nc1ccccc1)N(c1ccccc1)c1ccccc1)c1ccccc1,5% (inactive),27% (inactive),13% (inactive) and 20.9% (inactive),5% (inactive),8% (inactive),3.75% (inactive) and 12.8% (inactive),-7% (inactive),40% (inactive),12.7% (inactive) and -15.7% (inactive),5% (inactive),21% (inactive),17.8% (inactive) and -2.05% (inactive),17% (inactive),34% (inactive),5.4% (inactive) and -0.45% (inactive),9% (inactive),20% (inactive),1.95% (inactive) and 12.6% (inactive)
O=[N+]([O-])Cc1cnc2nncn2n1,-6% (inactive),96% (active),86.3% (active),-9% (inactive),97% (active),98.4% (active),2% (inactive),96% (active),99.2% (active),2% (inactive),53% (inactive),24.2% (inactive),-27% (inactive),99% (active),38.5% (inactive),-12% (inactive),97% (active),87.5% (active)
Nc1ncnc2c(C3OC(CO)C(O)C3O)scc12 (stereo not given),12% (inactive),36% (inactive),15.8% (inactive),12% (inactive),40% (inactive),26.4% (inactive),7% (inactive),42% (inactive),39.4% (inactive),21% (inactive),5% (inactive),30.9% (inactive),-21% (inactive),30% (inactive),47.6% (inactive),14% (inactive),63% (inactive),39.4% (inactive)
CCCC(C)NCCOC(=O)C(c1ccccc1)C1CCCCC1 (stereo not given),-11% (inactive),49% (inactive),85.6% (active),3% (inactive),36% (inactive),14.2% (inactive),-3% (inactive),60% (inactive),85.5% (active),-2% (inactive),36% (inactive),34.3% (inactive),0% (inactive),49% (inactive),57.5% (inactive),1% (inactive),61% (inactive),73.2% (active)
CC(=O)Nc1ccc(S(=O)(=O)N/N=C/c2ccc(C)cc2)cc1,7% (inactive),8% (inactive),-3.15% (inactive),8% (inactive),1% (inactive),-17.6% (inactive),15% (inactive),6% (inactive),7.45% (inactive),8% (inactive),1% (inactive),64.5% (inactive),26% (inactive),-1% (inactive),-38.6% (inactive),28% (inactive),7% (inactive),-12.4% (inactive)
CC1(c2ccccc2)c2ccccc2N(c2ccccc2)C(=O)C1O (stereo not given),98% (active),100% (active),-2.35% (inactive) and 99.5% (active),98% (active),100% (active),7.75% (inactive) and 99.7% (active),97% (active),99% (active),8.35% (inactive) and 99.6% (active),96% (active),99% (active),1.8% (inactive) and 99.2% (active),97% (active),99% (active),-0.35% (inactive) and 99.7% (active),98% (active),99% (active),10.2% (inactive) and 99.4% (active)
